RORg inh: blocks mouse ROR gamma transcriptional activity; P51450; Drosophila S2 Gal4-RORgamma UAS-luciferase reporter, 20 h; Potency, µM (series often up to 53.6 µM), most hits filed as inhibitors; 310,000 compounds, 5.4% hits; AID 2551; note: nearly all actives have a fitted effect of over 60% in size
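Compounds are pin-transferred onto Drosophila Schneider cells expressing a copper-inducible Gal4–ROR gamma transactivation domain fusion. After 1 hr, copper sulfate is added to 700 uM final; luciferase is read 20 hr later.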
ERG-DNA inh: ERG Ets/DNA interaction inhibition | P11308 | fluorescence polarization, His-ERG Ets domain / labelled DNA | Potency, µM (top dose mostly 76.9 µM), usual class: inhibitors | 370,000 compounds, 0.028% hits | AID 624246; active = well fitted inhibition curve with a large enough effect in the polarisation, with a control signal flat; inconclusive = small, poorly fitted or top-dose-only effect, or effect the other way, or a change in a side signal; inactive = no such curve, though single readings can be large or run the other way; the % refers to the polarisation;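 note: polarization taken with two DNA probes labelled with fluorescein and Texas red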
Target sequence (P11308 whole entry, looked up, the tested form may be a part): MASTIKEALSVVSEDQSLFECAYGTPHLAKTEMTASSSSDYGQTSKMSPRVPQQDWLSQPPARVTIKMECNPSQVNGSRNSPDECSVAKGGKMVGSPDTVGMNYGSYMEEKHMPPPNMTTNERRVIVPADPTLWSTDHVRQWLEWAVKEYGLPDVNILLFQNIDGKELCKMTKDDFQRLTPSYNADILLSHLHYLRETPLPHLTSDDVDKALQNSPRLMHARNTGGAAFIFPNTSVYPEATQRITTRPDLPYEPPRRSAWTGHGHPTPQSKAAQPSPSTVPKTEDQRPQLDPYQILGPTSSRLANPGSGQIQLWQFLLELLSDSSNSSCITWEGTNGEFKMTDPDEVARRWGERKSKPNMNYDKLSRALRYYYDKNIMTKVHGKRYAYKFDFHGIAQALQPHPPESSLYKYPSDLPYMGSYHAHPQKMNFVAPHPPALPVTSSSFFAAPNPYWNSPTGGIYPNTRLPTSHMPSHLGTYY
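His-tagged ERG Ets domain (1 uM in the protein solution; 300mM KCl, 50mM Tris-HCl, 1mM EDTA, 1mM DTT, pH 7.5) received compound, then a probe mix of 5 nM fluorescein-DNA and 100nM Texas-615-DNA. Fluorescence polarization was read for both dyes.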
Giardia kill: kills Giardia lamblia. 340,000 compounds, 0.15% hits. Giardia lamblia trophozoite viability. activity change, % at 7.66 µM, hits read low; in the data active = activity change below about -80%; inconclusive = between about -30% and that limit;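 note: parasites exposed to compound for two days anaerobically before the ATP read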
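Anaerobic 48 hrs incubation at 37 deg C of 100 trophozoites/well with test compounds; ATPLite 1-Step luminescence, 15-30 min RT, reports cellular ATP as viability.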
VP16 counter: Gal4-VP16 reporter inhibition counter-screen; Potency, µM (top dose mostly 53.6 µM), most hits filed as inhibitors; 310,000 compounds, 3.5% hits; Drosophila S2 Gal4-VP16 UAS-luciferase, luminescence, 20 h; AID 2546;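 note: Gal4-VP16 expression switched on by copper sulfate through the metallothionein promoter; nearly all actives have a fitted effect of over 50% in size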
Integrin act MD: activators of alpha7 integrin expression for muscular dystrophy; alpha7betagal myoblasts, beta-gal FDG fluorescence, 48 h; Potency, µM (doses to about 38.3 µM), actives largely listed as activators; 350,000 compounds, 0.064% hits; AID 624291; note: nearly all actives have a fitted effect of over 60% in size
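alpha7betagal+/- myoblasts (passage 13, 250/well) treated 48 h at 37C with compounds at 1:260 dilution of DMSO stock. Lysed, then beta-galactosidase activity read as FDG fluorescence (ex 480/em 540) after 30 min, with pre-read for autofluorescence.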
Numbers stand for hits; - = inactive; ? = inconclusive; . = no result given; [ ] = remark or other dose. Many of the other results were omitted from the sample, so hits are more common in it than they were. Unless noted, calls come from the whole dose curve; as a rule, active = well fitted curve in the direction sought with a large enough effect; inconclusive = small, poorly fitted or top-dose-only effect, or another doubt; inactive = no such curve, though single readings can be large; an effect the other way counts as inactive or inconclusive.

SMILES	RORg inh	ERG-DNA inh	Giardia kill	VP16 counter	Integrin act MD
Brc1ccc(OCc2cn3ccccc3n2)cc1	10µM	-	?	-	-
Cc1ccc(N2CC(NC(=O)c3cccc(Cl)c3)CC2=O)cc1C (centres undefined)	.	-	.	.	.
CC(=O)Nc1ccccc1/C=C/c1ccc2c(C)ccc(O)c2n1	8.9µM	-	-	28µM	-
Cc1ccc(OCCCC(=O)Nc2ccc(Br)cc2)cc1	?	-	-	-	-
Cc1cc(C)nc(SCCN(C)C)n1	-	-	-	-	-
CCN(CC)c1ccc(/C=N/NC(=O)OC)c(O)c1	?	-	-	?	-
O=C(CNC(=O)c1ccccc1F)N/N=C/c1cc(Br)ccc1OC(=O)/C=C/c1ccco1	2.5µM	-	-	3.2µM	-
Oc1ccc(N=Nc2c(O)ccc3ccccc23)cc1	?	.	-	13µM	-
Cc1ccc(SC(CC(=O)c2ccc(F)cc2)C(=O)O)cc1 (centres undefined)	?	-	-	-	-
CCCC[C@@H]1C[C@H]1C(NC(=O)c1cccs1)c1ccc(C(F)(F)F)cc1 (some centres undefined)	-	.	.	-	.
COc1ccccc1C(=O)NCC(=O)N/N=C/c1cc(Br)ccc1OC(=O)/C=C\c1ccco1	3.5µM	-	-	7.1µM	-
CSc1cnn(Cc2ccccc2)c(=O)c1SCc1ccccc1	0.562µM	.	-	2.51µM	-
C/C(=N\Nc1nccnc1Cl)c1ccc(F)cc1	5.62µM	-	-	2.82µM	-
Cc1ccc(-c2cc(C(=O)N/N=C/C=C/c3ccccc3)n[nH]2)s1	4µM	-	-	7.1µM	-
CCn1cc(/C=N\NC(=O)c2ccc(Cl)cc2)cn1	11µM	-	-	-	?
Nc1c(S(=O)(=O)c2ccccc2)cnc2c(-c3ccc(F)cc3)cnn12	4.5µM	-	-	10µM	-
CC(=O)NC[C@@H]1CN(c2ccc(N3CCOCC3)c(F)c2)C(=O)O1	-[10 µM]	.	.	-	.
Cc1ccc(-n2nnnc2C(Cl)(Cl)c2nnnn2-c2ccc(C)cc2)cc1	17.8µM	-	-	7.08µM	-
COc1ccc(C2c3ccc4ccccc4c3Oc3ncn(CCN4CCOCC4)c(=N)c32)cc1 (centres undefined)	-	-	-	?	-
O=C(c1cc(-c2ccc(Cl)cc2Cl)on1)N1CCN(C(=O)c2ccco2)CC1	-	-	-	-	-
O=C(N/N=C/C=C/c1ccc2c(c1)OCO2)c1ccc([N+](=O)[O-])cc1	2µM	.	-	10µM	-
Cc1ccc(NCc2ccc(O)c3ncccc23)cc1C	-	-	-	?	-
CC1CCN(CCCn2c(=S)[nH]c3c(sc4ccc([N+](=O)[O-])cc43)c2=O)CC1	-	-	-	-	-
Cc1nnc(SCC(=O)NC2CCCCC2)s1	-	-	-	-	-
CC1C=CCC2C(=O)N(c3cccc(C(=O)NCc4ccccc4)c3)C(=O)C12 (centres undefined)	-	-	-	-	?
SMILES	RORg inh	ERG-DNA inh	Giardia kill	VP16 counter	Integrin act MD
CCc1nnc(NC2=NCCC2)s1	-	-	-	17.8µM	-
Cc1ccc2sc(N3CCN(C(=O)C4=COCCO4)CC3)nc2c1C	.	-	-	.	-
O=C(NCc1cn(-c2ccccc2)nc1-c1ccccc1)c1ccc([N+](=O)[O-])cc1	?	-	-	7.08µM	-
COc1ccc(CN2C(=S)NC(C)(C)CC2(C)O)cc1 (centres undefined)	13µM	-	-	?	-
COc1ccc(NC(=O)N2CCCC3(CCN(S(=O)(=O)c4ccccc4)CC3)C2)cc1	-	.	.	-	.
O=S(=O)(Cc1ccccc1)CS(=O)(=O)Cc1ccccc1	.	-	-	.	-
Cc1ccccc1Cn1c(C)nc2ccccc21	?	-	-	3.5µM	-
CS/C(N)=C(C#N)/C(C#N)=C(\N)SC	-	.	.	-	.
O=C(c1cc(C(F)(F)F)cc(C(F)(F)F)c1)N1CCC2(CC1)CCN(c1ccncc1)CC2	-	.	.	-	.
CC(C)=CCC/C(C)=C/C=C/C1=CC2(C)CC1(C)C(/C=C(\C)CCC=C(C)C)CC2=O (centres undefined)	-[10 µM]	.	.	-[10 µM]	.
Cc1ccc(-n2cc(CN3CCC(CO)(Cc4cccc(C(F)(F)F)c4)CC3)cn2)cc1	18µM	-	-	?	-
CC(C)OCCCNC(=O)CCCN1C(=O)CCn2nc(-c3cccn3C)cc21	.	-	.	.	.
CCC(C)(C)n1nnnc1C(c1cccs1)N1CCc2ccccc21 (centres undefined)	?	.	-	11.2µM	-
COc1ccccc1/C=C\C=N\n1c(C2CCCCC2)n[nH]c1=S	2.2µM	-	-	?	-
CC1=NN(C2=NS(=O)(=O)c3ccccc32)C(C)(O)C1 (centres undefined)	1.3µM	-	-	3.5µM	-
C=CCn1c(NC(=O)c2ccccc2)nc2ccccc21	0.562µM	-	-	1µM	-
Cc1ccc(-c2[nH]ncc2CNCc2ccccc2)cc1	.	.	-	.	.
CCOC(=O)c1sc2nc(C)nc(SCC(=O)N(C)C3CCS(=O)(=O)C3)c2c1C (centres undefined)	13µM	-	-	-	-
C=C(C)CNC(=S)NNC(=O)CCn1c2cc(Cl)ccc2c2ccc(Cl)cc21	5.01µM	-	-	8.91µM	-
Cn1nc(C(=O)NCc2cccc(Cl)c2)c2c1-c1ccccc1SC2	.	-	.	.	.
CN(C)c1ccc(C(=O)N2CCCC(CCC(=O)N3CCN(c4ccccn4)CC3)C2)cc1 (centres undefined)	-	-	-	-	-
COc1nn(CC(=O)N2N=C(C(F)F)CC2(O)C(F)F)cc1[N+](=O)[O-] (centres undefined)	-	-	-	-	-[7.66 µM]
COc1ccc(NC(=S)NC(=O)c2ccc3c(c2)OCCO3)cc1	.	-	-	.	?
CCNC(=S)Nc1ccccc1-c1ccccc1	8.91µM	-	-	11.2µM	-
CC1CCN(S(=O)(=O)c2ccc(S(=O)(=O)N3CCCC3)cc2)CC1	-	-	-	-	8.91µM
SMILES	RORg inh	ERG-DNA inh	Giardia kill	VP16 counter	Integrin act MD
Cc1nn(Cc2ccccc2)c(C)c1/C=N/NC(=O)c1ccccc1O	11µM	-	-	18µM	-
O=C(c1cc(-c2ccc(Cl)cc2Cl)on1)N1CCCCCC1	8.91µM	-	-	?	-
CCOc1ccc(C=C2SC(=O)N(CCN)C2=O)cc1	0.63µM	.	.	-	.
O=C1/C(=C/c2cccs2)SC(=S)N1CCC(=O)N1CCCCC1CCO (centres undefined)	?	-	-	11µM	-
CCn1c(/C=C/c2cc[n+](C)cc2)nc2ccccc21	-	-	-	-	-
CC(C)(Cc1ccc(O)cc1)NC(=O)SCc1ccccc1	?	-	-	-	-
Cc1ccc(C)c(NC(=S)NNC(=O)c2cc3c(s2)CCC(C)C3)c1 (centres undefined)	-	-	-	-	-
CC#CC[N+](C)(C)CCCCCCCCCCCC	?	-	-	7.1µM	-
O=C1NN=C(c2ccc(Br)cc2)CC1c1ccc(Cl)cc1 (centres undefined)	-	-	-	-	-
CC12CC3CC(C)(C1)CC(C(=O)NC(=S)N1CCCCC1)(C3)C2	0.45µM	.	-	?	-
CN(C)C(=S)NC(=O)C12CC3CC(C)(CC(C)(C3)C1)C2	5µM	-	-	22µM	-
CCN1CNC(=S)N(c2ccccc2C)C1	-	-	-	-	?
Cn1c(=O)c(-c2cc(F)cc(F)c2)nc2cnc(N3CCNCC3)nc21	-	.	.	-	.
O=C(CCCCCNc1nc(=S)[nH]c2ccccc12)NCCc1ccccc1	?	.	-	-	-

Source: PubChem BioAssay (National Center for Advancing Translational Sciences (NCATS))
